Assay outcomes from PubChem BioAssay.
KB-3-1 tox: kills parental KB-3-1 adenocarcinoma cells | KB-3-1 viability, CellTiter-Glo ATP luminescence, 72 h | 400,000 tested, 1.4% active | Potency, µM (highest dose often 46.1 µM), hits mostly cytotoxic; note: nearly all actives have a fitted effect of over 60% in size
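Using CellTiter-Glo luminescence, growth of non-resistant KB-3-1 adenocarcinoma cells is assessed 72 h after pin-tool compound addition at 37 °C. Normalized responses across the concentration series yield fitted curves.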
TDP1 cell noCPT: qHTS for Inhibitors of human tyrosyl-DNA phosphodiesterase 1 (TDP1): qHTS in cells in absence of CPT; DT40 Tdp1-/- hTDP1 cells, no CPT, ATP luminescence, 48 h; Potency, µM (highest dose often 46.2 µM), actives largely listed as inhibitors; 420,000 tested, 15% active; note: nearly all actives have a fitted effect of over 55% in size
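DT40 Tdp1-/-;hTDP1 cells, no CPT (DMSO vehicle only), 400 cells/well; compounds pin-transferred; ≥48 hr, 37 °C; CellTiter-Glo 30 min RT dark, luminescence read.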
TDP1 cell CPT: DT40-hTDP1 cell growth loss with CPT | 420,000 tested, 12% active | chicken DT40 Tdp1-/-;hTDP1 cells + 20 nM CPT, ATP luminescence, 48 h | Potency, µM (series often up to 46.2 µM), usual class: inhibitors; note: nearly all actives have a fitted effect of over 55% in size
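Cell growth measured by CellTiter-Glo luminescence after a minimum 48 h, 37 C compound exposure with 20 nM CPT in Tdp1-knockout DT40 cells stably expressing hTDP1, seeded 400/well; qHTS titration format.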
KB-V1 cytotox: kills drug-selected multidrug resistant KB-V1 cells; 400,000 tested, 3.4% active; AID 1347076; Potency, µM (series often up to 46.1 µM), hits mostly cytotoxic; KB-V1 MDR cells viability, CellTiter-Glo, 72 h; note: nearly all actives have a fitted effect of over 60% in size
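Following 72 h at 37 degrees C with compound, KB-V1 cell viability was read by CellTiter-Glo luminescence, medium being phenol-red-free DMEM plus 10% FBS; concentration-response parameters came from normalized, curve-fitted qHTS data.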
HT1080-NT tox: kills 2HG-producing HT-1080-NT fibrosarcoma cells; HT-1080-NT fibrosarcoma viability, CellTiter-Glo ATP luminescence, 48 h; Potency, µM (top dose mostly 46.1 µM), most hits filed as cytotoxic; 360,000 tested, 1.6% active; AID 686970;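 note: NT is the 2HG producing partner of a matched IDH1 knockdown line; nearly all actives have a fitted effect of over 55% in size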
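Viability by CellTiter-Glo luminescence after 48 h compound exposure at 37C of HT-1080-NT cells (750/well, RPMI, 5% FBS). % activity scaled between DMSO wells and medium-only wells, then curve-fitted and categorized by curve class.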
HT1080 IDH1KD tx: kills HT-1080 cells with IDH1 knockdown; HT-1080 IDH1 knockdown viability, ATP luminescence, 48 h; Potency, µM (top dose mostly 46.1 µM), usual class: cytotoxic; 360,000 tested, 2% active; AID 686971
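After a 2 h attachment period, IDH1KD HT-1080 cells took pin-transferred compound for 48 h at 37 °C; ATP-based luminescence after 10 min room-temperature reagent incubation reported viability.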
Large screens that a line does not name were inactive. Rows were chosen to be rich in hits. Some 19% of all compounds tested hit in one or more screens of this group. Calls come from the whole dose curve; as a rule, active = well fitted curve in the direction sought with a large enough effect; inconclusive = small, poorly fitted or top-dose-only effect, or another doubt; inactive = no such curve, though single readings can be large; an effect the other way counts as inactive or inconclusive.

CCc1ccc(NC(=S)/N=C(\N)Nc2nc(C)c3cc(CC)ccc3n2)cc1	KB-3-1 tox inconclusive, TDP1 cell noCPT inconclusive, TDP1 cell CPT inconclusive, KB-V1 cytotox inconclusive, HT1080-NT tox inconclusive, HT1080 IDH1KD tx 10µM
COCCCNC(=O)/C(C#N)=C/c1c(N2CCN(c3ccccc3)CC2)nc2ccccn2c1=O	TDP1 cell noCPT 14.6µM, TDP1 cell CPT inconclusive, KB-V1 cytotox inconclusive
Cc1c(NC(=O)c2ccc(-c3cccc([N+](=O)[O-])c3)o2)c(=O)n(-c2ccccc2)n1C	none
COc1cc(C=O)ccc1O	none (no result: KB-3-1 tox, KB-V1 cytotox, HT1080-NT tox, HT1080 IDH1KD tx)
CCOC(=O)C(/C(C)=N/NC(=O)C1CC1c1ccccc1)C(C)C (stereo not drawn)	KB-V1 cytotox 16.4µM
COc1ccc(OC(=O)COc2ccc(Cl)cc2)cc1	none
O=C(NNS(=O)(=O)c1ccc(F)cc1)c1cc(Cl)ccc1O	TDP1 cell noCPT inconclusive
O=C(NNC(=O)c1cc(-c2ccccc2)n(-c2ccccc2)n1)c1cccc([N+](=O)[O-])c1	none
COC(=O)c1cc(=O)nc(NN=C2CCCCC2)s1	none
CCC(Oc1ccccc1)C(=O)Nc1ccc(O)c(-c2nc3cc(C)ccc3o2)c1 (stereo not drawn)	TDP1 cell noCPT inconclusive (no result: KB-3-1 tox, KB-V1 cytotox, HT1080-NT tox, HT1080 IDH1KD tx)
Cc1ccccc1OCC(=O)Nc1cc(-c2cccc(Br)c2)nn1-c1ccccc1	TDP1 cell noCPT inconclusive, TDP1 cell CPT inconclusive, KB-V1 cytotox inconclusive (no result: HT1080-NT tox, HT1080 IDH1KD tx)
Cc1ccc(NC(=O)c2cc(=O)c3ccccc3o2)cc1S(=O)(=O)N1CCCCC1	KB-3-1 tox inconclusive, TDP1 cell noCPT 21µM, TDP1 cell CPT inconclusive, KB-V1 cytotox 9.2µM, HT1080 IDH1KD tx inconclusive
CCOc1ccc(-n2c(=O)c3c(C)c(C)sc3n(CC(=O)N(CC)Cc3ccccc3)c2=O)cc1	TDP1 cell noCPT 12µM, TDP1 cell CPT 18µM (no result: HT1080-NT tox, HT1080 IDH1KD tx)
Clc1ccc2ncnc(NCc3ccc4c(c3)OCO4)c2c1	TDP1 cell noCPT 2.5µM, TDP1 cell CPT 3.2µM (no result: KB-3-1 tox, KB-V1 cytotox, HT1080-NT tox, HT1080 IDH1KD tx)
COC(=O)Nc1ccc(S(=O)(=O)N2CCCCC2)cc1	KB-3-1 tox inconclusive, TDP1 cell CPT inconclusive, KB-V1 cytotox 8.2µM
Cn1c(=O)n(C)c2cc(S(=O)(=O)Nc3ccccc3O)ccc21	TDP1 cell noCPT inconclusive, TDP1 cell CPT inconclusive, KB-V1 cytotox inconclusive
C=CCn1c(SCC(=O)N2CCOCC2)nc2sc3c(c2c1=O)CCCC3	TDP1 cell noCPT 18.4µM, TDP1 cell CPT inconclusive
Cc1ccc2cccc(NC(=S)NC(=O)c3ccccc3)c2n1	TDP1 cell noCPT inconclusive, TDP1 cell CPT 18µM, KB-V1 cytotox inconclusive
ClC1(Cl)CC1CSc1nnc(-c2ccncc2)o1 (stereo not drawn)	TDP1 cell noCPT inconclusive
O=S1(=O)NC(=NCCc2ccccn2)c2ccccc21	none
CCC1CCCCN1C(=O)Cn1c(=O)n(CC2CCC(C(=O)NC)CC2)c(=O)c2sccc21 (stereo not drawn)	none (no result: HT1080-NT tox, HT1080 IDH1KD tx)
CC1CC1C(=O)Nc1ccc(S(=O)(=O)N2CCCCC2)cc1 (stereo not drawn)	TDP1 cell noCPT 20.6µM, TDP1 cell CPT 23.1µM, KB-V1 cytotox 10.3µM
Fc1ccccc1/C=C1\CCCC2=C1Nc1nnnn1C2c1ccccc1F (stereo not drawn)	TDP1 cell CPT inconclusive, HT1080-NT tox 12.6µM, HT1080 IDH1KD tx 10µM
Cn1ccc2cc(S(=O)(=O)N3CCN(C(=O)Nc4ccccc4F)CC3)ccc21	none (no result: TDP1 cell noCPT, TDP1 cell CPT, HT1080-NT tox, HT1080 IDH1KD tx)
O=C(N/N=C\c1ccc([N+](=O)[O-])o1)C1COc2ccccc2O1 (stereo not drawn)	KB-3-1 tox inconclusive, TDP1 cell noCPT 6.5µM, TDP1 cell CPT 7.3µM, HT1080-NT tox inconclusive, HT1080 IDH1KD tx 21µM
O=C(c1cc(S(=O)(=O)N2CCN(c3ccccc3)CC2)ccc1Cl)N1CCCCCCC1	KB-3-1 tox inconclusive, TDP1 cell noCPT 15µM, TDP1 cell CPT inconclusive, KB-V1 cytotox inconclusive
Cc1cc(C)c2oc(=O)cc(CN3CCN(Cc4ccccc4)CC3)c2c1	TDP1 cell noCPT inconclusive, TDP1 cell CPT 18µM
COc1ccc(Cl)cc1NC(=O)Cn1c(=O)oc2cc(S(=O)(=O)N3CCCCCC3)ccc21	TDP1 cell noCPT 16µM, TDP1 cell CPT inconclusive (no result: HT1080-NT tox, HT1080 IDH1KD tx)
CCCS(=O)(=O)N1CCC(C(=O)NCCN(C)Cc2ccccc2)CC1	none
CC(=O)Nc1ccc(C(=O)N2c3ccccc3N=C(c3ccc4c(c3)OCO4)C2C(=O)NCc2ccccc2)cc1 (stereo not drawn)	TDP1 cell noCPT inconclusive, TDP1 cell CPT inconclusive, KB-V1 cytotox inconclusive
COc1cc(NC(=S)Nc2ccccn2)c(OC)cc1Cl	TDP1 cell noCPT inconclusive, HT1080 IDH1KD tx inconclusive
COC(=O)c1c(-c2cccs2)csc1NC(=O)c1ccc(C)cc1	TDP1 cell noCPT inconclusive (no result: KB-3-1 tox, KB-V1 cytotox, HT1080-NT tox, HT1080 IDH1KD tx)
N#Cc1c(NC(=S)NC(=O)c2ccccc2)sc2c1CCC2	TDP1 cell noCPT inconclusive, TDP1 cell CPT 18.4µM
COc1cccc(NC(=O)CSc2nc3c(sc4ccccc43)c(=O)n2CCCN2CCCC2)c1	TDP1 cell noCPT 10.3µM, TDP1 cell CPT inconclusive
Cc1ccc2[nH]c(C(=O)N/N=C/c3ccc([N+](=O)[O-])cc3)c(C)c2c1	KB-3-1 tox inconclusive, TDP1 cell noCPT 4.1µM, TDP1 cell CPT 3.7µM
CCOC(=O)CSc1nc2ccccc2n1C(=O)OCC	KB-V1 cytotox inconclusive
Nc1nc(N)c(Cc2ccc(Cl)cc2Cl)c(N)n1	TDP1 cell noCPT 23µM, TDP1 cell CPT 26µM
COc1ccc(CNC(=O)CSCc2cnn(-c3ccccc3)c2-n2cccc2)cc1	TDP1 cell noCPT 23µM, KB-V1 cytotox inconclusive
Cc1nnc2sc(-c3csc4c3CCCC4)nn12	KB-3-1 tox 8.2µM, KB-V1 cytotox 7.3µM
CC(=O)Nc1ccc(NC(=O)CN(c2cc(Cl)ccc2Cl)S(C)(=O)=O)cc1	none
